Most compounds without a hit are left out; they make up all but 2.7% or so of the library.
12-LOX inh: inhibitors of human 12S-lipoxygenase ALOX12; Potency, µM (top dose mostly 108 µM), for the others: at the top dose activity change, negative = inhibition, most hits filed as inhibitors; P18054; purified 12hLO, xylenol orange hydroperoxide absorbance; 1.1% of 580,000 active; further: potency means the concentration at half of the fitted maximal effect; on the % scale 0 is the no-effect control and ±100 the full control effect
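Hydroperoxide product was detected by ferrous iron/xylenol orange as the 573 to 405 nm absorbance ratio. Arachidonic acid at 40 uM (final) was turned over for 30 min at room temperature by 150 nM human 12hLO, pH 7.0 Hepes buffer, after 15 min compound preincubation.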
A549 tox: counter-screen for Nrf2 inhibitors: cytotoxicity in A549 cells. AID 504648. 0.16% of 390,000 active. A549 ARE-Fluc cells, CellTiter-Fluor viability, 18-24 h. Potency, µM (titrated, usually from 46 µM), inactives show at the highest dose activity change, negative = cytotoxicity, most hits filed as inhibitors; further: potency means the concentration at half of the fitted maximal effect; on the % scale 0 is the no-effect control and ±100 the full control effect
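A549 ARE_Fluc cells in 5% FBS OPTI-MEM were exposed to compounds in concentration-response for 18-24 h at 37 deg C. Viability was read by CellTiter-Fluor fluorescence (Ex 405/Em 525) after 30 min, before the luciferase read.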
Nrf2 activator: activates Nrf2 signaling | Potency, µM (series often up to 46.1 µM), for inactives: at the top dose activation, hits mostly activators | 0.31% of 410,000 active | AREc32 ARE-luciferase reporter (MCF7-derived line), luminescence, 24 h; further: potency means the concentration at half of the fitted maximal effect; % of control where 0% means no effect; nearly all actives have a fitted effect of over 65% in size
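Reporter line AREc32 (ARE-Fluc), seeded overnight in OPTI-MEM with 5% FBS; compound pin-transferred, 24 hr at 37 deg C, 5% CO2; luminescent read-out.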
ERG-DNA inh: inhibitors of human ERG Ets domain-DNA interaction | P11308 | fluorescence polarization, His-ERG Ets domain / labelled DNA | Potency, µM (series often up to 76.9 µM), inactives show at the highest dose FP activity, negative = inhibition, most hits filed as inhibitors | 0.028% of 370,000 active | AID 624246; active means well fitted inhibition curve with a large enough effect in the polarisation, with a control signal flat; inconclusive means small, poorly fitted or top-dose-only effect, or effect the other way, or a change in a side signal; inactive means no such curve, though single readings can be large or run the other way; the % refers to the polarisation;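 further: polarization taken with two DNA probes labelled with fluorescein and Texas red; potency means the concentration at half of the fitted maximal effect; % of control where 0% means no effect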
Target sequence (P11308 whole entry, looked up, the tested form may be a part): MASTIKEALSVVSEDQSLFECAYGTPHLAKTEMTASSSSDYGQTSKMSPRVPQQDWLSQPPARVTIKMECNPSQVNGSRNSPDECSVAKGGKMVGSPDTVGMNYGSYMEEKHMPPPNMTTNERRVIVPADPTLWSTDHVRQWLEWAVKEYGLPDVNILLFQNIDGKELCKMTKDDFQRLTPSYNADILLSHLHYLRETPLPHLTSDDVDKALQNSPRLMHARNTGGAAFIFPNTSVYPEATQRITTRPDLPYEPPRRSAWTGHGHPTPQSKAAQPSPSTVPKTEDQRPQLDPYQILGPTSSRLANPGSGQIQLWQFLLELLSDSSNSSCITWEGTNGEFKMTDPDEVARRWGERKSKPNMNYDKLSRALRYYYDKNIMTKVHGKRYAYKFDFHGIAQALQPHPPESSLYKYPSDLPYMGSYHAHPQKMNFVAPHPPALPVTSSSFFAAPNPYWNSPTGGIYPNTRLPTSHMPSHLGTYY
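His-tagged ERG Ets domain (1 uM in the protein solution; 300mM KCl, 50mM Tris-HCl, 1mM EDTA, 1mM DTT, pH 7.5) received compound, then a probe mix of 5 nM fluorescein-DNA and 100nM Texas-615-DNA. Fluorescence polarization was read for both dyes.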
LDHA block: inhibitors of human lactate dehydrogenase A. P00338. purified LDHA, NADH/diaphorase-resazurin fluorescence; hits give low values. activity change, % (values are at about 110 or 230 µM). 0.15% of 480,000 active. AID 1347041; in the data active means activity change below about -30%; inconclusive means mostly about -25% to -30%;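 further: plate controls were DMSO wells for no effect and wells without enzyme for full effect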
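Human LDH5 at 2 nM final in Tris HCl pH 7.4 with 0.06 mM NADH and 0.2 mM pyruvate, reacted 5 minutes at room temperature. Remaining NADH coupled via diaphorase/resazurin; resorufin fluorescence read at 0 and 20 minutes, normalized to enzyme-free and DMSO wells.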
Nrf2 inh: inhibitors of Nrf2 signaling; A549 ARE-Fluc reporter, luciferase luminescence, 18-24 h; Potency, µM (titrated, usually from 46 µM), without a hit: top-dose activity change, negative = inhibition, most hits filed as inhibitors; 2.1% of 360,000 active; AID 504444; further: potency means the concentration at half of the fitted maximal effect; on the % scale 0 is the no-effect control and ±100 the full control effect; nearly all actives have a fitted effect of over 60% in size
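Reporter: ARE-Fluc in A549. Exposure: 18-24 h, 37 °C, 5% CO2, 5% FBS OPTI-MEM. Readouts: fluorescent cytotoxicity (CellTiter-Fluor), then luminescent Nrf2 signal after BugLite.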
Numbers without * were called inactive; ? = inconclusive; / = no result given; [ ] = dose if it differs, or a comment. Unless noted, the call rests on the fitted dose curve; in most records, active means well fitted curve in the direction sought with a large enough effect; inconclusive means small, poorly fitted or top-dose-only effect, or another doubt; inactive means no such curve, though single readings can be large; an effect the other way counts as inactive or inconclusive.

SMILES	12-LOX inh	A549 tox	Nrf2 activator	ERG-DNA inh	LDHA block	Nrf2 inh
CCCNc1c(NC(=O)Nc2ccc(CC)cc2)c(=O)oc2ccccc12	?	/	/	/	0	/
S=C(NCc1ccc(Cl)cc1)Nc1ccc(Br)cn1	4.5µM*	/	/	/	7	/
CC(=O)c1c(C)[nH]c(C(=O)CSc2nnc(C3CCCCC3)n2N)c1C	-8%	-9%	0%	8%	6	21µM*
CCN(CC(=O)Nc1cc(Cl)ccc1OC)CC(=O)NC1CCS(=O)(=O)C1 (stereo not drawn)	-9%	0%	0%	-3%	-36*	0%
COc1ccc(Nc2nc(C)nc3sc4c(c23)CCC4)cc1O	6%	-13%	6.3µM*	-2%	-4	-1%
Cc1ccc(-n2nc3c(c2NC(=O)c2ccc(Br)o2)CSC3)c(C)c1	8.9µM*	0%	-1%	-15%	-8	-12%
NC(=S)N/N=C/c1cc(-c2ccccc2)[nH]c1-c1ccccc1	?	/	/	/	2	/
Oc1ccccc1-c1nc(NCc2ccccc2)c2ccccc2n1	-15%	9%	3%	-7%	-3	?
S=C(NCCCCCCNC(=S)Nc1cccc(Cl)c1)Nc1cccc(Cl)c1	16µM*	/	/	/	0	/
CC[C@H](C)Cc1cn([C@@H](CCCN=C(NC(=O)OC(C)(C)C)NC(=O)OC(C)(C)C)C(=O)NCCCCCCCCCCC(=O)N2CCN(C(=O)OC(C)(C)C)CC2)nn1	/	?	-4%	-8%	0	?
CCn1c(CNC(=O)c2ccc3c(c2)OCO3)nnc1SCC(=O)c1ccc(OC)cc1	?	/	/	/	-30*	/
Cc1ccc(C(=O)Nc2nnc(-c3ccco3)o2)cc1	?	13%	2%	-4%	4	3%
COc1ccc(-c2csc(NC(=O)c3ccccc3F)c2C(=O)O)cc1	/	-19%	-1%	7%	-7	13µM*
S=c1[nH]nc(-c2cc3ccccc3o2)n1Cc1ccccc1	45µM*	-1%	3%	5%	-4	?
CCOC(=O)CN(C(=O)CN1CCC(n2nnc3cc(C)ccc32)CC1)c1ccccc1	9%	8%	-1%	-9%	-4	12%
Cc1cc(C)cc(NS(=O)(=O)c2ccc3[nH]cc(C(=O)NCc4ccco4)c(=O)c3c2)c1	?	-11%	0%	14%	4	16µM*
CCCCN(Cc1cc2ccccc2[nH]c1=O)C(=O)c1cc(OC)c(OC)c(OC)c1	-25%	/	/	/	-9	/
O=[N+]([O-])c1cccc(-c2nnc(-c3ccccc3F)o2)c1	2%	-3%	13µM*	-5%	-1	?
Cc1ccc(CNc2nc(NCc3ccc(C)cc3)n(C(=O)c3ccncc3)n2)cc1	?	/	/	/	-1	/
CCCc1cc2c(O)ccc(O)c2c(=O)o1	35µM*	/	/	/	/	/
Cc1[nH]c(=O)nc(SCc2cccc(Cl)c2)c1C#N	?	-2%	2%	3%	-16	-21%
Nc1nc2c(s1)C(c1cccc(F)c1)CC(=O)N2 (stereo not drawn)	16µM*	/	/	/	/	/
N/C(=N\OC(=O)N1CCOCC1)c1ccc(Br)cc1	23%	13µM*	-5%	-19%	2	?
N#Cc1c(NC(=O)c2ccnn2C(F)F)sc2c1CCCC2	?	/	/	/	-2	/
Cc1ccc(/C(O)=C2\C(=O)C(=O)N(CCCO)C2c2ccccc2)cc1 (stereo not drawn)	?	/	/	/	-3	/
SMILES	12-LOX inh	A549 tox	Nrf2 activator	ERG-DNA inh	LDHA block	Nrf2 inh
CCn1ncc(Cl)c1CNC(=O)C1CCCN(S(=O)(=O)c2cnn(C)c2)C1 (stereo not drawn)	27%	/	/	/	-6	/
O=C(CCl)N1CC=C(c2ccccc2)CC1	?	/	/	/	43	/
S=c1cn[nH]c2ccccc12	40µM*	-6%	6%	-1%	-5	3%
O=C1CCCCC1OC(=O)C12CC3CC(CC(Cl)(C3)C1)C2 (stereo not drawn)	-17%	/	/	/	0	/
CC(C)C(=O)N1CCN(c2nc(-c3ccccc3)c3c(c2C#N)CCCC3)CC1	0%	?	3%	-13%	1	12µM*
Cc1oc(-c2cccs2)nc1CC(=O)N(Cc1ccc2c(c1)OCO2)C1CCCC1	?	/	/	/	7	/
N#CC(c1cccc(Cl)c1)c1ccc2c(C(F)(F)F)cc(C(F)(F)F)nc2n1 (stereo not drawn)	6%	6.5µM*	16%	-2%	-4	/
COC(=O)c1[nH]c(C)c(/C(O)=C2\C(=O)C(=O)N(CCCn3ccnc3)C2c2ccncc2)c1C (stereo not drawn)	?	/	/	/	3	/
CC(=O)Nc1ccc2sn(-c3ccccc3)c(=O)c2c1	1.1µM*	/	?	/	-5	/
O=C(NCCc1noc(-c2ccncc2)n1)c1ccccc1F	28µM*	/	/	/	/	/
COc1cccc2c(C)nc(NC3=NCN(CCO)CN3)nc12	?	/	/	/	15	/
CCN(CC)CCNCC1C(=O)O[C@@H]2C[C@@]3(C)CCC[C@H](C)C3=C[C@H]12 (stereo partly drawn)	0%	1%	11µM*	0%	-2	-11%
COc1ccc2cc(C(=O)NCC(=O)NC3CC3)c(C)nc2c1	-8%	/	/	/	7	/
Cc1sc(NC(=O)/C=C/c2cccs2)c(C#N)c1C	7.9µM*	/	/	/	3	/
CC(C)c1ccc(NS(=O)(=O)c2ccc3[nH]cc(C(=O)NC4CCCCC4)c(=O)c3c2)cc1	35µM*	10%	-4%	0%	8	-19%
COc1cc(CCC(=O)NCc2cccs2)cc(OC)c1OC	-1%	/	/	/	6	/
CSc1ccc(C(c2c(C(=O)O)[nH]c3ccccc23)c2c(C(=O)O)[nH]c3ccccc23)cc1	-12%	-1%	-1%	-2%	-5	3%
COc1ccc(-c2cnc3c(NC=O)cc(-c4ccccc4OC)cn23)cc1OC	6.3µM*	/	0%	/	3	/
CC(C)(C)OC(=O)N1CCC[C@H]1c1nnc(SCc2ccc(Cl)cc2)o1	0%	0%	3%	-4%[15.4 µM]	-3	-10%
Cc1ccc(C2C(/C=C3/SC(=S)NC3=O)=C(c3cccs3)Oc3ccccc32)cc1 (stereo not drawn)	?	10µM*	12%	/	-4	13µM*
CCCN1C(C(=O)c2ccccc2)=C(OC(=O)c2ccc(F)cc2)c2ccccc2S1(=O)=O	0%	?	-1%	0%	1	?
COc1ccc(CNC2CCCC2)c2ccccc12	?	/	/	/	4	/
COC(=O)c1ccc2nc(-c3ccco3)c(Cc3ccc(C)cc3)n2c1	?	/	11µM*	/	-1	/
